{"source": "PubChem BioAssay AID602293", "about": "(National Center for Advancing Translational Sciences (NCATS), 2012)", "note": "In all, about 1,300 compounds went through this assay and about 30 (2%) were called active. Roughly 10% stayed inconclusive and do not appear here. This is one part of a sample in which actives are shown more often than they occur. Unmarked numbers belong to inactive results. The call rests on the fitted dose curve; in most records, active means well fitted inhibition curve with a large enough effect; inconclusive means small, poorly fitted or top-dose-only effect; inactive means flat fitted curve, though single readings scatter. On the % scale 0 is the no-effect control and ±100 the full control effect; potency means the concentration at half of the fitted maximal effect.", "data": [{"assay": "qHTS for antagonists of the Thyroid Stimulation Hormone Receptor: Hit Validation in HTRF Activity in a Luteinizing Hormone Receptor Cell Line", "settings": "LHR-expressing cell line, cAMP HTRF, antagonist mode; series mostly up to 58 µM; activity change, negative = inhibition: at the top concentration", "description": "The thyroid-stimulating hormone receptor (TSHR) is a member of the 7 trans-membrane-spanning receptor (7TMR) family of cell surface receptors. TSHR-mediated hyperthyroidism is important in thyroid pathology. The development of small molecule antagonists of TSHR may lead to therapeutic approaches for TSHR-mediated hyperthyroidism caused by constitutively activating mutations or stimulating auto-antibodies associated with Graves' disease. Graves' disease is the leading cause of hyperthyroidism and is caused by autoantibodies that stimulate TSHR (TsAbs) causing thyroid growth and unregulated overproduction of thyroid hormones and existing treatments have liabilities (agranulocytosis). In addition, TSHRs are known to be expressed in multiple extrathyroidal tissues including bone, brain, kidney, testis, fat and cells of the immune system but the role of the TSHR in these tissues is not clear. Therefore, TSHR antagonists/inverse agonists could be used as probes of extrathyroidal TSHR function. Finally, TSHR inverse agonists, which are a subclass of antagonists that inhibit agonist-independent (or basal or constitutive) TSHR signaling, could be used to inhibit TSH-independent signaling in patients with recurrent or metastatic thyroid cancer who are receiving thyroid hormone to suppress TSH.\nIn collaboration between scientist from the NCGC and the NIDDK, a miniaturized HTRF high-throughput screen was developed. It's a cell based assay, where an anti cAMP antibody contains a fluorescent cryptate tag (excitation 337 nm; emission 620 nm) and the acceptor is cAMP-d2 (excitation 620 nm; emission 665 nm). When antibody and cAMP-d2 interact and are excited by a 337 nm light, a FRET occurs resulting in emission at 665 nm. The assay is competition between cAMP-d2 and cAMP (from the cell lysate). The homogeneous protocol allows for one step dispense after stimulation that is automation friendly. In order to confirm specificity of the compounds to the TSHR, a confirmatory assay was conducted on a similar family member, the Luteinizing Hormone (LH) receptor, transfected into a HEK 293 cell line, using an orthogonal detection technology to measure cAMP stimulation: antibody-based Homogeneous Time Resolved Fluorescence (HTRF).\nNIH Chemical Genomics Center [NCGC]\nNIH Molecular Libraries Probe Centers Network [MLPCN]\nAssay Provider: Marvin Gershengorn, NIDDK\nHomogeneous Time Resolved Fluorescence (HTRF) cAMP Assay. HEK 293 cells stably transfected with a vector containing the LH receptor and maintained under hygromycin selection were obtained from the laboratory of Dr. Marvin Gershengorn. Compounds were assayed using a HTRF cAMP detection kit (Cisbio) on the LH receptor transfected cell line. Briefly, 750 cells were plated in 2.5 ul/well of complete media (DMEM containing 10 % FCS, and 100 uM RO 20-1724) in 1536 well solid bottom white plates and 23 nl/well compound in DMSO solution or controls was added. Following 30 minute incubation at room temperature, 2.5 ul/well of labeled d2 cAMP and 2.5 ul/well of anti-cAMP antibody (both diluted 1:20 in lysis buffer) were added to each well using a flying reagent dispenser (Aurora Discovery, San Diego) . Plates were measured using the Envision plate reader (PerkinElmer, Boston, MA) with excitation at 330 nm and emissions of 615 nm and 660 nm.", "units": {"activity change, negative = inhibition": "%"}, "values": [{"smiles": "COc1ccc(NS(=O)(=O)c2cc(-c3cnc(C4CC4)o3)ccc2C)cc1", "activity change, negative = inhibition": -3.75}, {"smiles": "O=C(COc1ccc(Cl)cc1)Nc1ncc([N+](=O)[O-])s1", "activity change, negative = inhibition": -0.689}, {"smiles": "COc1ccc(OC)c(NC(=O)CSc2ncnc3c2cnn3-c2ccccc2Cl)c1", "activity change, negative = inhibition": -8.87}, {"smiles": "OCCSc1nnc(Nc2ccccc2)s1", "activity change, negative = inhibition": 0.323}, {"smiles": "CC(C)c1ccc(/C=C/C(=O)NCCC2=CCCCC2)cc1", "activity change, negative = inhibition": 1.16}, {"smiles": "Cc1cccc2c1NC(=O)C2(c1ccc(O)cc1)c1ccc(O)cc1", "activity change, negative = inhibition": -2.97}, {"smiles": "O=c1[nH]nc(Cc2ccc(-c3cccc(Cl)c3)o2)c2ccccc12", "activity change, negative = inhibition": 1.92}, {"smiles": "CC1CC1C(=O)N1CCN(S(=O)(=O)c2cc(C(F)(F)F)cc(C(F)(F)F)c2)CC1", "note": "(centres undefined)", "activity change, negative = inhibition": 2.61}, {"smiles": "CSc1nc(-c2ccc(Cl)cc2Cl)[nH]c(=O)c1C#N", "activity change, negative = inhibition": -0.495}, {"smiles": "Cc1cc(OCC(=O)Nc2cccc(S(=O)(=O)N3CCCC3)c2)ccc1Cl", "activity change, negative = inhibition": -2.78}, {"smiles": "CC(=O)Oc1c(I)cc(I)cc1C(=O)Nc1ccc(Cl)cc1", "activity change, negative = inhibition": -3.87}, {"smiles": "CCOc1cc(N2CCOCC2)c(OCC)cc1NC(=O)c1cc(S(=O)(=O)N2CCOCC2)ccc1C", "activity change, negative = inhibition": -0.64}, {"smiles": "CCOc1ccccc1N1CCN(C(=O)CCCN2C(=O)c3cccc4cccc(c34)C2=O)CC1", "activity change, negative = inhibition": 1.98}, {"smiles": "CCN(CC)c1ccc2nc3ccccc3[n+](CC)c2c1", "Potency": "30.1 µM (active)"}, {"smiles": "COc1ccc(CNC(=O)Cn2nc(Cc3cccnc3)c3ccccc3c2=O)cc1", "activity change, negative = inhibition": -0.39}, {"smiles": "COC(=O)c1ccc(C2N=C(c3cccs3)CC(c3ccccc3O)N2)cc1", "note": "(centres undefined)", "activity change, negative = inhibition": -2.24}, {"smiles": "O=C(Nc1nc(-c2ccc(Cl)cc2Cl)cs1)c1ccc(OCC2CCCO2)cc1", "note": "(centres undefined)", "activity change, negative = inhibition": -6.16}, {"smiles": "CC(C)(C)OC(=O)NCCCCCc1cn([C@@H](CO)C(=O)NCCCCCCCCCCC(=O)N2CCN(C(=O)OC(C)(C)C)CC2)nn1", "Potency": "37.9 µM (active)"}, {"smiles": "CN1CCN(C2=CC3=CC(=C(C#N)C#N)CCC3CC2)CC1", "note": "(centres undefined)", "activity change, negative = inhibition": 0.754}, {"smiles": "COc1cc2cnc(-c3ccccc3)c(-c3ccc(C#N)cc3)c2cc1OC", "activity change, negative = inhibition": -1.55}, {"smiles": "COc1ccc(CC(=O)Nc2cccc(-c3nnc(-c4cccc(C)c4)o3)c2)cc1OC", "Potency": "21.3 µM (active)"}, {"smiles": "O=c1c(Sc2ccccc2)c(C(F)(F)F)[nH]n1-c1ccccc1", "activity change, negative = inhibition": 2.36}, {"smiles": "c1ccc2c(Cn3nnc4ccccc43)cccc2c1", "activity change, negative = inhibition": 2.75}, {"smiles": "CCOc1cc(N2CCOCC2)c(OCC)cc1NC(=O)c1cccc(S(=O)(=O)N2CCOCC2)c1", "activity change, negative = inhibition": -2.11}, {"smiles": "Clc1ccccc1CN(Cc1ccccc1)c1ncnc2nc[nH]c12", "activity change, negative = inhibition": 1.01}, {"smiles": "O=[N+]([O-])c1ccc(COc2cccc(CNc3ccc(F)cc3)c2)cc1", "activity change, negative = inhibition": 2.34}, {"smiles": "COc1cccc(NC(=O)Nc2nc(-c3ccc(OC)c(OC)c3)cs2)c1", "Potency": "13.5 µM (active)"}, {"smiles": "CC1CCN(S(=O)(=O)c2cccc(C(=O)N3CCN(c4ccc(F)cc4)CC3)c2)CC1", "activity change, negative = inhibition": -1.37}, {"smiles": "COc1ccc(Nc2ccc([N+](=O)[O-])c3nonc23)c(OC)c1", "activity change, negative = inhibition": 1.19}, {"smiles": "COc1ccccc1NS(=O)(=O)c1cccc(NC(=O)c2ccc3ccccc3n2)c1", "activity change, negative = inhibition": -1.31}, {"smiles": "Cc1ccc(C(=O)C2=C(O)C(=O)N(c3ncccn3)C2c2ccccc2F)o1", "note": "(centres undefined)", "activity change, negative = inhibition": -6.53}, {"smiles": "Cc1n[nH]c(C)c1S(=O)(=O)N1CCCC(C(=O)N2CCN(c3ccc(Cl)cc3)CC2)C1", "note": "(centres undefined)", "activity change, negative = inhibition": -2.41}, {"smiles": "CCN(c1ccccc1)S(=O)(=O)c1ccc(NC(=O)c2nc(S(C)(=O)=O)ncc2Cl)cc1", "Potency": "33.8 µM (active)"}, {"smiles": "COc1ccccc1C1CCN(c2cc(O)ccc2[N+](=O)[O-])CC1", "activity change, negative = inhibition": 1.21}, {"smiles": "Cc1cc(C(=O)CCl)c(C)n1CCc1ccccc1", "activity change, negative = inhibition": -0.254}, {"smiles": "COc1cccc(N2CCN(c3ncnc4c3cnn4-c3ccc(C)cc3C)CC2)c1", "Potency": "33.8 µM (active)"}, {"smiles": "O=C(COC(=O)c1ccccc1NS(=O)(=O)c1cccs1)NCC12CC3CC(CC(C3)C1)C2", "activity change, negative = inhibition": 1.8}, {"smiles": "O=[N+]([O-])c1ccc(Sc2cccc[n+]2[O-])c2nonc12", "Potency": "23.9 µM (active)"}, {"smiles": "Cc1ccccc1NC1c2ccccc2C(=O)N1Cc1ccco1", "note": "(centres undefined)", "activity change, negative = inhibition": 0.697}, {"smiles": "CCn1c(=NC(=O)CSC(C)=O)sc2cc(OC)ccc21", "activity change, negative = inhibition": -1.89}, {"smiles": "CC(=O)NC1=C(Nc2ccc(N(C)C)cc2)C(=O)c2ccccc2C1=O", "activity change, negative = inhibition": -3.23}, {"smiles": "O=C(COC(=O)c1cc(S(=O)(=O)N2CCOCC2)c(Cl)cc1Cl)c1ccc[nH]1", "activity change, negative = inhibition": -1.62}, {"smiles": "O=C(NC(Nc1nc2ccc([N+](=O)[O-])cc2s1)(C(F)(F)F)C(F)(F)F)c1cccnc1", "activity change, negative = inhibition": -2.25}, {"smiles": "CCOC(=O)c1c(NC(NC(=O)C(C)C)C(Cl)(Cl)Cl)sc2c1CCC2", "note": "(centres undefined)", "activity change, negative = inhibition": -0.795}, {"smiles": "Cc1ccc2cccc(Oc3ncnc4scc(-c5ccccc5)c34)c2n1", "activity change, negative = inhibition": -7.58}, {"smiles": "O=C(Nc1ccccc1)c1nnsc1S(=O)(=O)c1ccc(Cl)cc1", "activity change, negative = inhibition": -4.24}, {"smiles": "COc1ccc(CNC(=O)C(c2ccco2)N(C(=O)c2snc(C(N)=O)c2N)c2cccc(OC)c2)cc1", "note": "(centres undefined)", "Potency": "13.5 µM (active)"}, {"smiles": "CCn1nc([N+](=O)[O-])c(C(C#N)c2nc3cc(C(F)(F)F)ccc3s2)c(Cl)c1=O", "note": "(centres undefined)", "activity change, negative = inhibition": -0.764}, {"smiles": "O=C(Nc1cc(S(=O)(=O)N2CCCCC2)ccc1Cl)c1ccccc1NS(=O)(=O)c1ccc(F)cc1", "activity change, negative = inhibition": -2.9}]}]}
